Measured values taken from PubChem BioAssay (EPA / NIEHS).
Inconclusive results are not listed. Activity calls are given as the source filed them. The calls were made as follows: active = hit-call score of the fitted dose curve at least 0.9, where 1 is the maximum; inconclusive = response in the unintended direction; inactive = score below 0.9.

How the values were obtained:
[1] = molecular target: human Neonicotinoid receptor (NNR), CHRNA2 (gene 1135) (UniProt Q15822); assay: NVS_LGIC_hNNR_NBungSens: NovaScreen (NVS) Ligand-Gated Ion Channel Assay for human Neonicotinoid receptor (NNR) (AID 2283313)
Outline: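 Compounds first screened in duplicate at 25 uM, then actives re-tested in single-replicate dose series up to 50 uM. Binding measured as displacement of specific radioligand from neuroblastoma membrane receptors after 2 h, scintillation read on filters.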

[2] = molecular target: rat Vasopressin 1 Receptor (V1), Avpr1a (gene 25107) (UniProt P30560); assay: NVS_GPCR_rV1: NovaScreen (NVS) G Protein-Coupled Receptor Assay for rat Vasopressin 1 Receptor (V1) (AID 2283316)
Outline: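 Concentration-response up to 50 uM for chemicals passing a threshold such as 30% inhibition in an initial duplicate 25 uM screen. Displacement of radioligand from rat liver membranes measured after 1.5 h by filtration and scintillation.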

[3] = molecular target: Voltage-dependent N-type calcium channel subunit alpha-1B (Rattus norvegicus) (UniProt Q02294); assay: NVS_IC_rCaChN: NovaScreen (NVS) Ion Channel Assay for rat Calcium Channel, Type N (CaChN) (AID 2283317)
[4] = molecular target: bovine Gamma-Aminobutyric Acid Type A Receptor BDZ, alpha 1 site (GABARa1), GABRA1 (gene 780973) (UniProt P08219); assay: NVS_LGIC_bGABARa1: NovaScreen (NVS) Ligand-Gated Ion Channel Assay for bovine Gamma-Aminobutyric Acid Type A Receptor BDZ, alpha 1 site (GABARa1) (AID 2283321)
Outline: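 Bovine cortex membrane preparation, benzodiazepine site on GABA-A alpha1; specific radioligand displacement read after 0.75 h by filtration and scintillation. Screen at 25 uM, then singleton titrations up to 50 uM; DMSO baseline.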

[5] = molecular target: rat Glutamate, AMPA Site (AMPA), Gria1 (gene 50592) (UniProt P19490); assay: NVS_LGIC_rAMPA: NovaScreen (NVS) Ligand-Gated Ion Channel Assay for rat Glutamate, AMPA Site (AMPA) (AID 2283324)
Description: NVS_LGIC_rAMPA is a biochemical, single-readout assay that uses extracted gene-proteins from Rat forebrain membranes in a tissue-based cell-free assay. Measurements were taken 1 hour after chemical dosing in a 48-well plate.NVS_LGIC_rAMPA is one of one assay component(s) measured or calculated from the NVS_LGIC_rAMPA assay. It is designed to make measurements of radioligand binding, a form of binding reporter, as detected with scintillation counting signals by Filter-based radiodetection technology.Data from the assay component NVS_LGIC_rAMPA was analyzed into 1 assay endpoint. This assay endpoint, NVS_LGIC_rAMPA, was analyzed in the positive analysis fitting direction relative to DMSO as the negative control and baseline of activity. Using a type of binding reporter, loss-of-signal activity can be used to understand changes in the binding as they relate to the gene Gria1. Furthermore, this assay endpoint can be referred to as a primary readout, because the performed assay has only produced 1 assay endpoint. To generalize the intended target to other relatable targets, this assay endpoint is annotated to the ion channel intended target family, where the subfamily is ligand-gated ion channel. […]

[6] = molecular target: rat Glutamate, NMDA Agonist Site (GluNMDA), Grin1 (gene 24408) (UniProt P35439); assay: NVS_LGIC_rGluNMDA_Agonist: NovaScreen (NVS) Ligand-Gated Ion Channel Assay for rat Glutamate, NMDA Agonist Site (GluNMDA) (AID 2283327)
Outline: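 Radioligand displacement at the agonist site on rat forebrain membrane preparations, read by filter scintillation after 1 h. Chemicals were first run at 25 uM in duplicate; those passing threshold were titrated to a 50 uM maximum.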

[7] = molecular target: rat Oxytocin Receptor (OXT), Oxtr (gene 25342) (UniProt P70536); assay: NVS_GPCR_rOXT: NovaScreen (NVS) G Protein-Coupled Receptor Assay for rat Oxytocin Receptor (OXT) (AID 2283330)
Outline: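 Binding to rat uterine membrane receptor was followed by scintillation counting of filter-trapped radioligand after 1 h. A 25 uM duplicate single-point screen preceded concentration series with a top of 50 uM. Signal loss was analysed relative to DMSO.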

Chain of bovine Gamma-Aminobutyric Acid Type A Receptor BDZ, alpha 1 site (GABARa1), GABRA1 (gene 780973) (P08219 whole entry, looked up): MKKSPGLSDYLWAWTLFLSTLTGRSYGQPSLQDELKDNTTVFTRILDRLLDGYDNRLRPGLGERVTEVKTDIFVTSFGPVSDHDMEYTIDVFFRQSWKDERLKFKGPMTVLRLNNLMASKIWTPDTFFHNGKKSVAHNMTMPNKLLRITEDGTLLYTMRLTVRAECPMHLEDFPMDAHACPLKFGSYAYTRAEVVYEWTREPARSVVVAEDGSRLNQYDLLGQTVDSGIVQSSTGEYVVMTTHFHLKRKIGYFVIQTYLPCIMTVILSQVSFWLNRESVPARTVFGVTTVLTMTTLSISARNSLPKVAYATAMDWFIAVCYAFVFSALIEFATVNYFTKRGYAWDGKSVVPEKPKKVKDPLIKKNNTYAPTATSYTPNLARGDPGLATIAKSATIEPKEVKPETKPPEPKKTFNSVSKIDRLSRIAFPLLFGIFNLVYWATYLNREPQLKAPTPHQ
Chain of rat Glutamate, AMPA Site (AMPA), Gria1 (gene 50592) (P19490 whole entry, looked up): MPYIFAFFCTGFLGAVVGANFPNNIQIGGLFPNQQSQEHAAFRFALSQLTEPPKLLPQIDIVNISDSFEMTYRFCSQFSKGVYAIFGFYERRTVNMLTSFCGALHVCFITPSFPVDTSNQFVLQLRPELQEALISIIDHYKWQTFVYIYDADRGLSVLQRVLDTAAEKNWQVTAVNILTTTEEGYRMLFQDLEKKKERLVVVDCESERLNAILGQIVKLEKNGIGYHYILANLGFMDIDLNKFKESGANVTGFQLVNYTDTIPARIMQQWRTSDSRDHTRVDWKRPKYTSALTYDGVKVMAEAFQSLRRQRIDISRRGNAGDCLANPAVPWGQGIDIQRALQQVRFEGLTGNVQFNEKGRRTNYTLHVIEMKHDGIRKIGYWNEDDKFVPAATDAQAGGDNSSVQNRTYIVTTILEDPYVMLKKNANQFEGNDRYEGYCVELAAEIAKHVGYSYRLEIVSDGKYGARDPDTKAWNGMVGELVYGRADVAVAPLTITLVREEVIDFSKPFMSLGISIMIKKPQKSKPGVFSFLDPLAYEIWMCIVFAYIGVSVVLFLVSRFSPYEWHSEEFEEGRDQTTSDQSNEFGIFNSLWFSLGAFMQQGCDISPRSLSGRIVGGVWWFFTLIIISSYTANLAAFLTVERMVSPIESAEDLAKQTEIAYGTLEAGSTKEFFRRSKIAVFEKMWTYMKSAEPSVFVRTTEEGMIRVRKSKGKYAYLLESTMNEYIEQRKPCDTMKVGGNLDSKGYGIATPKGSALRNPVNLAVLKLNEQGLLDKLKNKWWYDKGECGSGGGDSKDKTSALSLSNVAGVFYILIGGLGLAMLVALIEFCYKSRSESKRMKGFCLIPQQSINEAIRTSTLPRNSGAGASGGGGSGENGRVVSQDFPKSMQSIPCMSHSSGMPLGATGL
Chain of rat Vasopressin 1 Receptor (V1), Avpr1a (gene 25107) (P30560 whole entry, looked up): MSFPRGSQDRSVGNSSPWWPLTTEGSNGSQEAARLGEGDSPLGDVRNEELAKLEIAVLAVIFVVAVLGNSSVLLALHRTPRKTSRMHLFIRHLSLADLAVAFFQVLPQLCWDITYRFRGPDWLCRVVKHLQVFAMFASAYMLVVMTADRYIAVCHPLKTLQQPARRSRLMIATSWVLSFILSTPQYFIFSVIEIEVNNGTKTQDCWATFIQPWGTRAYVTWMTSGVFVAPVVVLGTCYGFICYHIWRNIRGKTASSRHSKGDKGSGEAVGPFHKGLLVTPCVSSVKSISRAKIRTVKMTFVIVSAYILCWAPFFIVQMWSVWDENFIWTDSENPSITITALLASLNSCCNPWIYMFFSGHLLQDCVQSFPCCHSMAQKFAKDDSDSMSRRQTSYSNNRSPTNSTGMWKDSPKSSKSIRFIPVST
Chain of human Neonicotinoid receptor (NNR), CHRNA2 (gene 1135) (Q15822 whole entry, looked up): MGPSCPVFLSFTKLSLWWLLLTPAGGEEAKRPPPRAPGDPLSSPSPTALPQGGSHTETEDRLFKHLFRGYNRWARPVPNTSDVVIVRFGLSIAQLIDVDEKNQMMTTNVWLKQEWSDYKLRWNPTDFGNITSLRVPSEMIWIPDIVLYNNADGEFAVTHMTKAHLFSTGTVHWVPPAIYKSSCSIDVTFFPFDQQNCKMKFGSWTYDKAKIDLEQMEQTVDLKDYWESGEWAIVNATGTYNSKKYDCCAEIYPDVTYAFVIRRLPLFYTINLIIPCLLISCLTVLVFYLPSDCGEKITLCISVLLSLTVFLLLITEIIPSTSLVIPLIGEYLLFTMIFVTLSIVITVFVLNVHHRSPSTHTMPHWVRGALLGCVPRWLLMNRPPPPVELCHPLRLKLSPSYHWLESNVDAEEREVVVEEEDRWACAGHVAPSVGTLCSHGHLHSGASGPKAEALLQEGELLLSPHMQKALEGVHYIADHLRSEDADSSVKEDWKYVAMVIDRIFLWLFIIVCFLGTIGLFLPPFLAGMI
Chain of rat Oxytocin Receptor (OXT), Oxtr (gene 25342) (P70536 whole entry, looked up): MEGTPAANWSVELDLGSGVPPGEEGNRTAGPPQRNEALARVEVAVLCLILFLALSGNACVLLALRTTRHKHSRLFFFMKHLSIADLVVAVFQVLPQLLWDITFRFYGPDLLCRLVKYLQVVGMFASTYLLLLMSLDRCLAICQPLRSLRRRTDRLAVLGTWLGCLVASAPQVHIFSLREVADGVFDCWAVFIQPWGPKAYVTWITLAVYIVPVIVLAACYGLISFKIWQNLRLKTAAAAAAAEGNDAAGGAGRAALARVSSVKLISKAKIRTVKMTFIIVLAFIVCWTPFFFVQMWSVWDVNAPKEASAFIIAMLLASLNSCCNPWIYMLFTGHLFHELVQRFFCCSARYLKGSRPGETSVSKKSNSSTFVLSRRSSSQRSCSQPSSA

## Cc1ccc(-c2c(Cl)nc(C#N)n2S(=O)(=O)N(C)C)cc1
[1]
  AC50: 1.21 µM (active)

## CO/C=C(/C(=O)OC)c1ccccc1Oc1cc(Oc2ccccc2C#N)ncn1
[2]
  AC50: 26.4 µM (active)

## CCCCOC(=O)c1ccccc1C(=O)OCCCC
[3]
  outcome: inactive

## CCNc1nc(Cl)nc(NCC)n1
[3]
  outcome: inactive

## COc1nc(C)nc(NC(=O)NS(=O)(=O)c2ccccc2Cl)n1
[4]
  outcome: inactive

## CCOC(=O)C(Cl)Cc1cc(-n2nc(C)n(C(F)F)c2=O)c(F)cc1Cl (stereo unspecified)
[4]
  outcome: inactive

## COc1ccc(C(c2ccc(OC)cc2)C(Cl)(Cl)Cl)cc1
[5]
  outcome: inactive

## CNC(=S)S
[5]
  outcome: inactive

## COc1nc(C)nc(NC(=O)NS(=O)(=O)c2ccccc2CCC(F)(F)F)n1
[6]
  outcome: inactive

## CCCCC(CC)COC(=O)c1ccccc1C(=O)OCC(CC)CCCC (stereo unspecified)
[6]
  outcome: inactive

## C=CC1(C)OC(=O)N(c2cc(Cl)cc(Cl)c2)C1=O (stereo unspecified)
[7]
  outcome: inactive
